Source: the supplement of paper PMC10849652
The full data set covers some 7,900 targets. This sample favours those with a hit. About 0.6% of all pairs of compound and target were hits.

Compound: Cc1ccc(C(=O)N(CCCN)[C@@H](c2nc3cc(Cl)ccc3c(=O)n2Cc2ccccc2)C(C)C)cc1 [ispinesib]
Assay: log2 fold change, soluble protein after heating vs DMSO (PISA); higher = thermal stabilisation; K562 cells, 10 uM, 30 min; active = over 0.2 and 3.5 SD of the protein, either way, in both replicates (recomputed)
In short: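 Values are thermal stability changes relative to control samples and are taken from duplicates. They are stated as log2 fold changes. Before quantification by TMTpro 16plex LC-MS/MS with equalised channel sums, K562 cells at 2×10^6 cells/mL were treated with 10 μM compound for 30 min, heated in aliquots for 3 min across 48°C-58°C, pooled, extracted in PBS with 0.5% NP-40 at 4°C, and centrifuged at 21,000xg for 90 min to give the soluble supernatant.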

Chain of UniProt Q8TBX8 (Q8TBX8 whole entry, looked up): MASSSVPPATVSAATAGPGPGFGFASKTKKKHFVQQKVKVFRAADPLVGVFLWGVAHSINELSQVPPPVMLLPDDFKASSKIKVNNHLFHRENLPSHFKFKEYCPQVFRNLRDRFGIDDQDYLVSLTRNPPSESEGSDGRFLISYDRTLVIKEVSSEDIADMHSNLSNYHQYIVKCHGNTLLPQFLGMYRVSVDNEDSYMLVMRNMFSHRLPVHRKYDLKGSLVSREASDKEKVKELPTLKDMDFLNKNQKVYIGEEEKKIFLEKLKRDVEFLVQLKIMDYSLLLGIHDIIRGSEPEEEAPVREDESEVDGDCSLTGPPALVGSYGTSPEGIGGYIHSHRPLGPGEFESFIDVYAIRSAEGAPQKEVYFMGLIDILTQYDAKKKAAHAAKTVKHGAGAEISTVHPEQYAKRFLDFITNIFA
Chain of UniProt O15067 (O15067 whole entry, looked up): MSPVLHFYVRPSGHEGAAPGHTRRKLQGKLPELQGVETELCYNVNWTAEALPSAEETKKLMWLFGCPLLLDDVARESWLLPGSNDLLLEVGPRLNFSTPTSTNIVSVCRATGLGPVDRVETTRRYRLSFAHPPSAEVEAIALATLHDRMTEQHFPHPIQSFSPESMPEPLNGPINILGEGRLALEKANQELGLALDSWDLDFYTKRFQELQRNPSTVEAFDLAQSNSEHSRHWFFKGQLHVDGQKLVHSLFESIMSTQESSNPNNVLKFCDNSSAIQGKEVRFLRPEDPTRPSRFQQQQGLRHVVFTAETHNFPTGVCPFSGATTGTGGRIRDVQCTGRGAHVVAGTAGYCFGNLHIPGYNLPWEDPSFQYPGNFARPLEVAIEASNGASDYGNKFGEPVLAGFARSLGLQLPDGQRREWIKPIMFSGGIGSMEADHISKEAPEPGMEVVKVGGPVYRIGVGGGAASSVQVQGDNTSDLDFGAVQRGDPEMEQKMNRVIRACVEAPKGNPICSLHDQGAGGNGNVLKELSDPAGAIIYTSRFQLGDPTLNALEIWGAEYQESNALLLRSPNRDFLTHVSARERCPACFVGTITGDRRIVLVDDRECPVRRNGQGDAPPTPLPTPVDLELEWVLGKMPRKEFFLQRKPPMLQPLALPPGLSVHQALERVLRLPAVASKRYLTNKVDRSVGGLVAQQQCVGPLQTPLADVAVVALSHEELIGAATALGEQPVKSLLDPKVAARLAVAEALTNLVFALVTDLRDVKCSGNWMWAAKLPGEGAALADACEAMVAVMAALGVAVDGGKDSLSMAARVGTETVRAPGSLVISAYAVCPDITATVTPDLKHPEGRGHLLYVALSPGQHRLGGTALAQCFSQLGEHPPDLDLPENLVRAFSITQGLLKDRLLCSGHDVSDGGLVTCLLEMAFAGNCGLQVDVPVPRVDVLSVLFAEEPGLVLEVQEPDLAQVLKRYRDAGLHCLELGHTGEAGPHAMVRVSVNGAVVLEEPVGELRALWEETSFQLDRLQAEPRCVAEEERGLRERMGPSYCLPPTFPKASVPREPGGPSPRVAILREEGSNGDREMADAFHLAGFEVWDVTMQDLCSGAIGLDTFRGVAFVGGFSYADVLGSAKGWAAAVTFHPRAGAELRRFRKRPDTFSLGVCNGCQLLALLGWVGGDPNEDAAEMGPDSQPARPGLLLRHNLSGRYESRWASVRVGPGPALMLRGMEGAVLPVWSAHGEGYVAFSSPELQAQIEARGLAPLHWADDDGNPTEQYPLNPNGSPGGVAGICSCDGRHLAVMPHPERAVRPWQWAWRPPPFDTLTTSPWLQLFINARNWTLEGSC
Chain of UniProt Q6L8Q7 (Q6L8Q7 whole entry, looked up): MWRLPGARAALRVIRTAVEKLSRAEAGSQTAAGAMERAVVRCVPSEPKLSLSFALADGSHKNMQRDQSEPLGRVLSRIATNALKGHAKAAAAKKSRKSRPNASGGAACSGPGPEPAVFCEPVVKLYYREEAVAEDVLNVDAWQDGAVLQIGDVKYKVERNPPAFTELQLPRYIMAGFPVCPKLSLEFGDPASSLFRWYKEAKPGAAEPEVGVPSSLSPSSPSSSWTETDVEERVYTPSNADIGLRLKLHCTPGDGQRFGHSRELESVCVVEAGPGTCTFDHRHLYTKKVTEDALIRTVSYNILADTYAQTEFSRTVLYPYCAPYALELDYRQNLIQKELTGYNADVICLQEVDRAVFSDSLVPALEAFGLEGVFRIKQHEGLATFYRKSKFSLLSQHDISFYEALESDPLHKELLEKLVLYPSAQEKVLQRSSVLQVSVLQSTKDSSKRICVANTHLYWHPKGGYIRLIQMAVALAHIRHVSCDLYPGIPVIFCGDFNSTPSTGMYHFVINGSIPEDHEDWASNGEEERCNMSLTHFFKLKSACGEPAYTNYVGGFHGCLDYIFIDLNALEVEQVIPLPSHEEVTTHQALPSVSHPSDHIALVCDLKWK
Chain of UniProt Q96KB5 (Q96KB5 whole entry, looked up): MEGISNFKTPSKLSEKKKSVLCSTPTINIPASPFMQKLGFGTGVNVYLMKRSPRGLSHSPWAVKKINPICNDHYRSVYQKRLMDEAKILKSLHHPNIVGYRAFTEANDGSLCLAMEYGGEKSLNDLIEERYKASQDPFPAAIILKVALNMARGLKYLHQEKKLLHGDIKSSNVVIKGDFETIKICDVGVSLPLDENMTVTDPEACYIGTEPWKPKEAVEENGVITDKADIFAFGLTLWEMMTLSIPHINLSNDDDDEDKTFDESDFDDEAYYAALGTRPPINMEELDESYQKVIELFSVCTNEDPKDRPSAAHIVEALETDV
Chain of UniProt P28340 (P28340 whole entry, looked up): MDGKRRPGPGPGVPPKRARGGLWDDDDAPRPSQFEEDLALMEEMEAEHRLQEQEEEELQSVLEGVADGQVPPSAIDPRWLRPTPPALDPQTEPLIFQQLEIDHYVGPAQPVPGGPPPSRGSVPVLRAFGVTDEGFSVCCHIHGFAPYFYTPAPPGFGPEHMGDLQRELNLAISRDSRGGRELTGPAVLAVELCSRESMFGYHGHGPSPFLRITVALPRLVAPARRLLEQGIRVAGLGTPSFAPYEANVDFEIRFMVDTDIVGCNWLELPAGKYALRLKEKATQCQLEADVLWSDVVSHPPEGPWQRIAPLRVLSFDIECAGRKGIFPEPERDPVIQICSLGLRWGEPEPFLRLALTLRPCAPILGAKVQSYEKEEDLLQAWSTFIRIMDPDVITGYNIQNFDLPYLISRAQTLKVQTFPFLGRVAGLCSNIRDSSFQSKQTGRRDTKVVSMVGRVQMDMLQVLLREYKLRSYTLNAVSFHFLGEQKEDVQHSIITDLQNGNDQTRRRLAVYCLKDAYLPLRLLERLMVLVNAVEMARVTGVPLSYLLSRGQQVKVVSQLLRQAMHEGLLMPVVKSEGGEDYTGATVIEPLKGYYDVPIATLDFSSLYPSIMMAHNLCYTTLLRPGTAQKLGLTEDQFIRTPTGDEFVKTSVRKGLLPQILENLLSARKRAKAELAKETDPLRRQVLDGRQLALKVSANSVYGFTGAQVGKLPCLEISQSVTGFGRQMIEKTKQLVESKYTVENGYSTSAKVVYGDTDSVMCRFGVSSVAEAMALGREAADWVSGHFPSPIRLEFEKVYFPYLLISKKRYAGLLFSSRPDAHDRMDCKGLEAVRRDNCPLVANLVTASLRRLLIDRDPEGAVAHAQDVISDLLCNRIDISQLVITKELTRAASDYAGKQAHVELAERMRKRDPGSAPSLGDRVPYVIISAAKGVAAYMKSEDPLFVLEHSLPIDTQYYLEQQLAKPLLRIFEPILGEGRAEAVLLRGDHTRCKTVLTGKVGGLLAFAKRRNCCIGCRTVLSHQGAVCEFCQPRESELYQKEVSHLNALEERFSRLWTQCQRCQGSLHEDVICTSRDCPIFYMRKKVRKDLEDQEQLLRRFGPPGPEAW
Chain of UniProt Q15365 (Q15365 whole entry, looked up): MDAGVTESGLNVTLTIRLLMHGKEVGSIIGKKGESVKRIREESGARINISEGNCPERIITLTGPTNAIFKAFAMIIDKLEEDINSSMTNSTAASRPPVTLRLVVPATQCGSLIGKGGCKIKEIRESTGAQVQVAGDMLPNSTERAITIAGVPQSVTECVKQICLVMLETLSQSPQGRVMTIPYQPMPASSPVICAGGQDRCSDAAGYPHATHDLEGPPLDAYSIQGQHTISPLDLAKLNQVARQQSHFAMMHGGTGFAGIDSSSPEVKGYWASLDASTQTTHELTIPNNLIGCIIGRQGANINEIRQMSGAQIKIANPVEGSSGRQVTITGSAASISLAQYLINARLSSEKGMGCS
Chain of UniProt Q9NVM4 (Q9NVM4 whole entry, looked up): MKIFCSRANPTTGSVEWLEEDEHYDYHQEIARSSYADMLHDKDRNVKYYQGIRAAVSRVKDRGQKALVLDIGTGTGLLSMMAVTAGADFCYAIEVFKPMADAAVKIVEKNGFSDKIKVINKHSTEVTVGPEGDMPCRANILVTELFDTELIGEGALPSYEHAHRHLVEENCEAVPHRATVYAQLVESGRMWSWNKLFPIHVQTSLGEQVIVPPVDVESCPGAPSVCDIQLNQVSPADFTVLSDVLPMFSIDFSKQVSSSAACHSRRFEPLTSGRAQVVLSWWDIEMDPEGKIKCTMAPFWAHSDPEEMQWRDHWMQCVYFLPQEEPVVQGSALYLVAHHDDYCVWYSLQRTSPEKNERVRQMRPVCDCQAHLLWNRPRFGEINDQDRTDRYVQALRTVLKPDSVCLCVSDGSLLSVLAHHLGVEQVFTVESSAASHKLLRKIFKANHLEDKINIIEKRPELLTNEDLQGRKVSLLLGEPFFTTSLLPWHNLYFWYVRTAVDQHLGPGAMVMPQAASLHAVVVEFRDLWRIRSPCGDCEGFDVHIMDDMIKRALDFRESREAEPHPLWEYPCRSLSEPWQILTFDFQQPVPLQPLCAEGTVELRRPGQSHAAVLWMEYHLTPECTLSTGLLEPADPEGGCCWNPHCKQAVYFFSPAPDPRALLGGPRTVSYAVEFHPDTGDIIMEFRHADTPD
Chain of UniProt Q9Y3C6 (Q9Y3C6 whole entry, looked up): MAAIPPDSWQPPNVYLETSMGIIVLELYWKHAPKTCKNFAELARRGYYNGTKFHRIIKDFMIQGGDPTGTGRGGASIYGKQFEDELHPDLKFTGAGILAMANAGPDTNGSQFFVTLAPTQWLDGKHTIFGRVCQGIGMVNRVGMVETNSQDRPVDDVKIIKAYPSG

Target	log2 fold change
PARN (UniProt O95453)	-0.021 (inactive)
PEF1 (UniProt Q9UBV8)	0.208 (inactive)
POLD1 (UniProt P28340)	-0.01 (inactive)
PARG (UniProt Q86W56)	-0.148 (inactive)
PRMT7 (UniProt Q9NVM4)	0.065 (inactive)
PDLIM7 (UniProt Q9NR12)	-0.075 (inactive)
POLD3 (UniProt Q15054)	-0.123 (inactive)
POLR2A (UniProt P24928)	0.006 (inactive)
PLD3 (UniProt Q8IV08)	-0.132 (inactive)
PPIL1 (UniProt Q9Y3C6)	-0.089 (inactive)
PPP2R5A (UniProt Q15172)	-0.056 (inactive)
PPOX (UniProt P50336)	0.02 (inactive)
PLBD2 (UniProt Q8NHP8)	-0.088 (inactive)
PRKAR2B (UniProt P31323)	-0.001 (inactive)
PJA2 (UniProt O43164)	-0.098 (inactive)
PCBP1 (UniProt Q15365)	0.028 (inactive)
PGK2 (UniProt P07205)	0.024 (inactive)
PSMD6 (UniProt Q15008)	0.056 (inactive)
POLR2K (UniProt P53803)	0.029 (inactive)

Target	log2 fold change
PSMD9 (UniProt O00233)	0.016 (inactive)
PDSS2 (UniProt Q86YH6)	-0.031 (inactive)
PYGL (UniProt P06737)	0.015 (inactive)
PYGB (UniProt P11216)	0.013 (inactive)
PDE12 (UniProt Q6L8Q7)	0.065 (inactive)
POLR1A (UniProt O95602)	-0.151 (inactive)
PBK (UniProt Q96KB5)	-0.066 (inactive)
PFAS (UniProt O15067)	0.128 (inactive)
PRKACA (UniProt P17612)	0.053 (inactive)
PSMD12 (UniProt O00232)	0.003 (inactive)
POGLUT1 (UniProt Q8NBL1)	0.087 (inactive)
PTDSS1 (UniProt P48651)	-0.326 (inactive)
PRKAB2 (UniProt O43741)	0.143 (inactive)
PPM1G (UniProt O15355)	-0.055 (inactive)
PARL (UniProt Q9H300)	-0.193 (inactive)
PIP4K2C (UniProt Q8TBX8)	0.009 (inactive)
PRPF4B (UniProt Q13523)	0.082 (inactive)
POM121 (UniProt Q96HA1)	-0.307 (active)
